Inconclusive results are not listed. Active and inactive are the calls of the source.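 Rule for the calls, unless noted: active = GFP signal, as percent of the solvent control, above the screen mean plus 3 SD, about 149; inconclusive = no reading because the compound's own fluorescence upset strain identification; inactive = the rest.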
Tests used:
[1] = rapamycin-like changes in RPL19A-GFP expression – cell-based, S. cerevisiae, multiplex flow cytometry, primary screen (AID 1862; in the data active = percent of DMSO control GFP below about 86%;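 note: lower values mimic rapamycin by blocking the RPL19A rise seen in DMSO cells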); settings: S. cerevisiae RPL19A-GFP strain, flow cytometry fluorescence, 3 h; at 10 µM; stronger effect = lower value
[2] = TOR pathway GLN3 branch reporter MEP2-GFP changes – S. cerevisiae, multiplex flow cytometry, primary screen (AID 1867;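 active = GFP response, as percent of the DMSO control, above the screen-wide mean plus 3 SD, about 139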;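 note: median GFP channel fluorescence of barcode-gated MEP2-GFP cells measured by flow cytometry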); settings: S. cerevisiae MEP2-GFP strain, 3 h, at 10 µM, stronger effect = higher value, 100% means same as DMSO wells
[3] = TOR pathway RTG branch CIT2 reporter changes – S. cerevisiae, GFP fusion, multiplex flow cytometry, primary screen (AID 1870;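 active = percent response above a set limit, the screen-wide mean plus 3 SD, cut at about 130% in these data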;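 note: barcoded CIT2-GFP strain pooled with four other GFP strains with rapamycin as positive control; median GFP fluorescence per well over plate mean of DMSO wells so 100% = DMSO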); settings: S. cerevisiae CIT2-GFP expression, 3 h, at 10 µM, stronger effect = higher value
[4] = TOR pathway LAP4-GFP level changes – S. cerevisiae, multiplex flow cytometry, primary screen (AID 1873); settings: S. cerevisiae LAP4-GFP expression, 3 h, at 10 µM, stronger effect = higher value
[5] = yeast AGP1-GFP level changes, GLN3 branch – cell-based, multiplex flow cytometry, S. cerevisiae, primary screen (AID 1887;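 active = GFP signal above the screen-wide mean plus 3 SD, that is over about 124.5% of the solvent control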;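 note: AGP1-GFP fusion strain of S. cerevisiae within a five-strain barcoded multiplex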); settings: 3 h, at 10 µM, stronger effect = higher value
[6] = reduced mouse 2C T cell binding to pMHC/ICAM-1 vesicles – MLPCN validation set, flow cytometry, LFA-1/ICAM-1 modulator project, pilot screen (AID 2523;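 active = response below a set limit, under 55% cells CD8-positive and vesicle-bound, and CD8 cells' 90th-percentile brightness under 279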;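 for vesicle binding response: mean PE anti-B7-1 fluorescence of CD8+ cells relative to row control; 100% = QL9-loaded vesicles with DMSO vehicle in the same plate row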); settings: 2C mouse CD8+ T cells, at 7 µM, stronger effect = lower value; double positive events: measured here: CD8+/vesicle+ event percentage
[7] = biological target: Integrin beta-1 (Homo sapiens) + Integrin alpha-4 (Homo sapiens) (UniProt P13612+P05556); assay: alpha4beta1 integrin LIBS antibody binding reduction – U937 cells, HUTS-21 mAb, flow cytometry, validation set, VLA-4 allosteric modulator project, pilot screen (AID 2674;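 active = inhibition above 50%, about 3 SD of the validation set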;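 note: antibody binding induced by the VLA-4 ligand LDV present at three times its Kd; 0% = LDV ligand with antibody and no compound and 100% = antibody without LDV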); settings: HUTS-21 LIBS mAb binding, at 6.7 µM, stronger effect = higher value, binding induced by LDV ligand
Sequence of Integrin beta-1 (Homo sapiens) + Integrin alpha-4 (Homo sapiens) (P05556 whole entry, looked up): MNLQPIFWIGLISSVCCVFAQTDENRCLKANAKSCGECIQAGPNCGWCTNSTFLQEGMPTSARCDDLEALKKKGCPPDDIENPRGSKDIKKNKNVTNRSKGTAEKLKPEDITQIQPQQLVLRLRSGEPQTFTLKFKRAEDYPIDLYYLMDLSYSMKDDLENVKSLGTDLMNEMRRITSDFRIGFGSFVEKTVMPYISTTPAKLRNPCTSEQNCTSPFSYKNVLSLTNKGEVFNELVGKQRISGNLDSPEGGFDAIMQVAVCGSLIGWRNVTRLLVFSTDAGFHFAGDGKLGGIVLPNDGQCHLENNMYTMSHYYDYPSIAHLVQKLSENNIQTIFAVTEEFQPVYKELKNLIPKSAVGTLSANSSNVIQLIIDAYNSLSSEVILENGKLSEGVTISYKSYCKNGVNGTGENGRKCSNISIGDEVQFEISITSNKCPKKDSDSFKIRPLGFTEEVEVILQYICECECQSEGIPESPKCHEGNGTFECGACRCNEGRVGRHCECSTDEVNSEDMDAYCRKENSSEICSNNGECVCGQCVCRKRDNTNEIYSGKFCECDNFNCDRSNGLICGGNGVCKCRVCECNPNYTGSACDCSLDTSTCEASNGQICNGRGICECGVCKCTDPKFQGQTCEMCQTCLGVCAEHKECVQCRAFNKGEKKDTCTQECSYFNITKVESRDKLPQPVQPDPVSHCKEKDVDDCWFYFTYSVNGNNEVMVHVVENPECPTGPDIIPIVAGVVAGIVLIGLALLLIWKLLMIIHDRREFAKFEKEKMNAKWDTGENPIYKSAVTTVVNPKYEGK
Sequence of Integrin beta-1 (Homo sapiens) + Integrin alpha-4 (Homo sapiens) (P13612 whole entry, looked up): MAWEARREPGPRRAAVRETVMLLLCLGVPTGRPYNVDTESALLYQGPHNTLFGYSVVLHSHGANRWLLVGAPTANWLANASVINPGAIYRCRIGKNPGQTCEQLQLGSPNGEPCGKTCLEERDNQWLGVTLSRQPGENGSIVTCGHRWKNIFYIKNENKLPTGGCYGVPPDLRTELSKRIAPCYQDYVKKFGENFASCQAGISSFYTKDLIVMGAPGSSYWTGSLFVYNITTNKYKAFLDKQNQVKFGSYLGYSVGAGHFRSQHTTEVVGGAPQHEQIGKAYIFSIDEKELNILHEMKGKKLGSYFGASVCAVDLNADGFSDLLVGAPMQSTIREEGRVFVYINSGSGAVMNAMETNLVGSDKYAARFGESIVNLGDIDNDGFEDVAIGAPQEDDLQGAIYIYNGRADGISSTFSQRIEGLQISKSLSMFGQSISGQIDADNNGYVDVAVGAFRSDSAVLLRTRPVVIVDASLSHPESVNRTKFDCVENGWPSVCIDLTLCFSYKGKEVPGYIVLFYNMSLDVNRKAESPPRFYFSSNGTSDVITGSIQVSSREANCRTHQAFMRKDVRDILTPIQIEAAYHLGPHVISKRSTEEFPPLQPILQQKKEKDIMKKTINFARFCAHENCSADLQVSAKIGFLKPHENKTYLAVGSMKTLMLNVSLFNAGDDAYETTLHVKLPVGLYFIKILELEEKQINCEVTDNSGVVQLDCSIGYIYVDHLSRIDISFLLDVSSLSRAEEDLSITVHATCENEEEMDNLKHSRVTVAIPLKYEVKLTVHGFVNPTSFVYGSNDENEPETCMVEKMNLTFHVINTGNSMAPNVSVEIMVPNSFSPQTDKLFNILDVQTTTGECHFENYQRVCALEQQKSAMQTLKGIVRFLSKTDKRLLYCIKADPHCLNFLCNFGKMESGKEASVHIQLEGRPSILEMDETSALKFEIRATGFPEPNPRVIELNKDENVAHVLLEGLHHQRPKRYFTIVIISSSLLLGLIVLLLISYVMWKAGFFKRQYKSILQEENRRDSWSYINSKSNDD

[8] = calorie-restriction mimetic ROS inhibitors, yeast – validation compound set, pilot screen (AID 2706;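 active = superoxide response below 65% of plate, a cut near 3 SD across the whole screen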;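 note: yeast exposed to compound for one week at 30 degrees C before staining; 100% = mean of all compound wells on the same plate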); settings: S. cerevisiae aging, superoxide DHE fluorescence; at 10 µM; stronger effect = lower value
[9] = biological target: Beta-adrenergic receptor kinase 1 (Homo sapiens) (UniProt P25098); assay: GRK2 binders displacing RNA aptamer, biochemical, validation, human GRK2, bead flow cytometry (AID 488806;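 active = aptamer binding inhibition above 30%, about 3 SD of noise from non-fluorescent compounds; inactive = inhibition at or below 30%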); settings: bead-bound GRK2, FAM-aptamer displacement, at 10 µM, stronger effect = higher value
Sequence of Beta-adrenergic receptor kinase 1 (Homo sapiens) (P25098 whole entry, looked up): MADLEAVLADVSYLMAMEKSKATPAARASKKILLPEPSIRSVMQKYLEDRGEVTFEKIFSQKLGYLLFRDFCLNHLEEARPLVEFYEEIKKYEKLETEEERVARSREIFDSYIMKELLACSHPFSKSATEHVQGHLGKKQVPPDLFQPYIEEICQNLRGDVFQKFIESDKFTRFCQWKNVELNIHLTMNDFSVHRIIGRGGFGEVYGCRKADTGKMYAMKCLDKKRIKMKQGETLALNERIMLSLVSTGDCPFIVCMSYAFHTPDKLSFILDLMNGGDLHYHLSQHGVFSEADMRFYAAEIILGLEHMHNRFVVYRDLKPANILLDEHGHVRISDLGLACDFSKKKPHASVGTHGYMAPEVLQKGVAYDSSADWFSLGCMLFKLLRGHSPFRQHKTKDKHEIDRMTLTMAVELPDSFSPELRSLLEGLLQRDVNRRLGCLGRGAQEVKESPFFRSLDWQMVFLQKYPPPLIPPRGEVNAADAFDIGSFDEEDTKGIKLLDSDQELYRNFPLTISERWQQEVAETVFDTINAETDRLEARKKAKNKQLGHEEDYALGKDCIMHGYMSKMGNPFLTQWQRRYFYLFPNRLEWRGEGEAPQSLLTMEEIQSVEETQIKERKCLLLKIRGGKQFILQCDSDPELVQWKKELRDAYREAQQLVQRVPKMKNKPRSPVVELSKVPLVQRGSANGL

[10] = biological target: Beta-2 adrenergic receptor (Homo sapiens) (UniProt P07550); assay: agonist-induced loss of surface beta2AR – cell-based, FAP fluorogen, flow cytometry, validation set, pilot screen (AID 504459;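 active = percent response above 42, roughly 3 SD of non-fluorescent test compounds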;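 note: agonist-driven loss of surface beta2AR via internalization measured by FAP dye flow cytometry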); settings: Am2.2-beta2AR cells, at 10 µM, stronger effect = higher value
Sequence of Beta-2 adrenergic receptor (Homo sapiens) (P07550 whole entry, looked up): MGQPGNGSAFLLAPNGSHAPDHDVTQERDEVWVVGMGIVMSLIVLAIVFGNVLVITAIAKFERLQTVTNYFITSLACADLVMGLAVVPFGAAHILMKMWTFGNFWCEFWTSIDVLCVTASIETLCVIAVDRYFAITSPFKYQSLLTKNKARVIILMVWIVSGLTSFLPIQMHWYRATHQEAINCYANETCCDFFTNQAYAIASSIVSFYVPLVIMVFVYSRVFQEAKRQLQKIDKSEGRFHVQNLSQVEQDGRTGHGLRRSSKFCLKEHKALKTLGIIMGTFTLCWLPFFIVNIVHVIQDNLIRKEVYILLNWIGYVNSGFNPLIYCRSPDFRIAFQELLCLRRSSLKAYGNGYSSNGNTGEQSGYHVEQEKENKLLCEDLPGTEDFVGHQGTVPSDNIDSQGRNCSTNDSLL

[11] = biological target: AP-2 complex subunit beta (Homo sapiens) (UniProt P63010); assay: beta-arrestin/AP2 interaction blockers – biochemical, validation set, GST-AP2 beads, flow cytometry, pilot screen (AID 504541;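 active = inhibition above 54%, about 3 SD of non-fluorescent compounds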;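 note: AP2 carries R879A mutation and is captured from E. coli lysate; bead-bound FITC arrestin peptide fluorescence measuring arrestin peptide binding to AP2; 0% = DMSO wells and 100% = excess unlabeled arrestin peptide control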); settings: FITC arrestin peptide, at 10 µM, stronger effect = higher value, AP2 beta2 appendage fragment, R879A mutant
Sequence of AP-2 complex subunit beta (Homo sapiens) (P63010 whole entry, looked up, the tested form may be a part, one chain of several): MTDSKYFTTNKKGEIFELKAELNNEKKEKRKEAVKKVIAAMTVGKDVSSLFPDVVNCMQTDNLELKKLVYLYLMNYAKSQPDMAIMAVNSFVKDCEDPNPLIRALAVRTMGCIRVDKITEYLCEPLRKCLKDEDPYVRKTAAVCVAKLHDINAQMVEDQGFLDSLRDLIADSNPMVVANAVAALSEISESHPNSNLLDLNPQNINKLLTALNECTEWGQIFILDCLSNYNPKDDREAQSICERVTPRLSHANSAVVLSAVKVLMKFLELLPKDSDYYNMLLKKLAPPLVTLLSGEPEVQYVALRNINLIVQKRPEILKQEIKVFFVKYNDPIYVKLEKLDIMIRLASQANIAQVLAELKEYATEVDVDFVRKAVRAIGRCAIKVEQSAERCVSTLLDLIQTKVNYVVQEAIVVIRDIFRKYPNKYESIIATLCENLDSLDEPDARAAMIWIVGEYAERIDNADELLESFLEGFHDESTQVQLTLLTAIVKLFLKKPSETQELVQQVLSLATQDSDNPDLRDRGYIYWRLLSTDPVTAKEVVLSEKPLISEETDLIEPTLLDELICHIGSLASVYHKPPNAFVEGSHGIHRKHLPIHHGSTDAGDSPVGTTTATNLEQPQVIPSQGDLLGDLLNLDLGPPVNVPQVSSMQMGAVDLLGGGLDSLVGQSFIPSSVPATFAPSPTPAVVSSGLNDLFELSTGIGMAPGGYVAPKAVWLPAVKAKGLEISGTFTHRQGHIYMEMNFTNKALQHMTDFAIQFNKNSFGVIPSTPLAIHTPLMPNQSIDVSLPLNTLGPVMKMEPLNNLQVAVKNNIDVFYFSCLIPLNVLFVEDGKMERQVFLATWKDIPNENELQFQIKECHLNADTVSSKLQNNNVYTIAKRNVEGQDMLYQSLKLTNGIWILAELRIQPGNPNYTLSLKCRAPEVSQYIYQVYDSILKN

[12] = cytosolic pH regulators acting via V-ATPase – S. cerevisiae, pHLuorin, HTS validation (AID 504600; in the data active = response above about 15%;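 note: plate controls were DMSO for no effect and reference compound for full effect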); settings: V-ATPase proton transport, at 10 µM, stronger effect = higher value
[13] = test system: anti-desmoglein-3 scFv antibody binding to human DSG3; assay: blockers of pathogenic pemphigus antibody–desmoglein-3 binding – biochemical, validation compound set, bead-based, flow cytometry, pilot screen (AID 588368;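 active = binding below the plate cutoff, the plate median minus 3 SD, with a reading above zero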;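 note: signal is the median channel fluorescence of bead-bound GFP antibody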); settings: Protein G beads, DSG3-Fc, scFv-GFP binding, at 10 µM, stronger effect = lower value
[14] = Nile Red efflux blockade in pump-expressing yeast – validation compound set, multiplex, phenotypic, pilot screen (AID 588506;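 active = efflux inhibition above 0.42, the validation set average plus 4 SD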;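 note: Nile Red retained in cells so higher fluorescence means more efflux inhibition; 0 = negative control wells and 1 = enniatin B 25 µM full block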); settings: S. cerevisiae pump-expressing triplex, Nile Red efflux flow cytometry; at 10 µM; stronger effect = higher value; the pumps come from Candida albicans
[15] = biological target: ATP-binding cassette sub-family B member 6 (Homo sapiens) (UniProt Q9NP58); assay: blockers of ABCB6-driven porphyrin uptake – K562-ABCB6 cells, flow cytometry, validation set, pilot screen (AID 588550;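 active = inhibition above the screen-wide mean plus 3 SD, about 51%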;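 note: 0% = DMSO wells and 100% = benzethonium chloride 70 µM positive control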); settings: K562-ABCB6 porphyrin accumulation, 1 h, at 10 µM, stronger effect = higher value
Sequence of ATP-binding cassette sub-family B member 6 (Homo sapiens) (Q9NP58 whole entry, looked up): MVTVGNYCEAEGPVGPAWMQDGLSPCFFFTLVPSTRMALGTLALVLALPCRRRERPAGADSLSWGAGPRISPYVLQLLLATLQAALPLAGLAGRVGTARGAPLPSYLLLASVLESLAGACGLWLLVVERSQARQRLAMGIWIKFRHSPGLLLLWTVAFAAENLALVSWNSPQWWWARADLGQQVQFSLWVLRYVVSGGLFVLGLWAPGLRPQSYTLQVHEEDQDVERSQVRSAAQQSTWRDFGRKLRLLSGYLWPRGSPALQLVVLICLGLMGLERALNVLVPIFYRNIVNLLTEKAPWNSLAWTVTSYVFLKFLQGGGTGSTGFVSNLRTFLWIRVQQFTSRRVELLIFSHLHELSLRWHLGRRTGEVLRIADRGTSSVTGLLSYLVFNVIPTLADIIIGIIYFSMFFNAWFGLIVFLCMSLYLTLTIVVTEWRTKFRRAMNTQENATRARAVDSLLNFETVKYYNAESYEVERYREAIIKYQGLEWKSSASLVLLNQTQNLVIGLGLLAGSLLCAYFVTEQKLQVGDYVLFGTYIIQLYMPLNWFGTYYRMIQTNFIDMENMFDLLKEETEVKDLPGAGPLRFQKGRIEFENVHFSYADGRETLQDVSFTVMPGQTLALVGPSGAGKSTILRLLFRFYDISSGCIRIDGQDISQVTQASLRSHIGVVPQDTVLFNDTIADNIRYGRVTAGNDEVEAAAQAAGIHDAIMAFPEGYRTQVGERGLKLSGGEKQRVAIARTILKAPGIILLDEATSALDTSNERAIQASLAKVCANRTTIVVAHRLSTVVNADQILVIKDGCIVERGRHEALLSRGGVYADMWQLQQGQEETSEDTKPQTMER

[16] = AML differentiation inducers, ER-HoxA9 marrow cells – cell-based, GFP/MAC1 double positive, flow cytometry, validation set, primary screen (AID 588685;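 active = differentiation response of at least 50%, scaled between solvent and reference control, from cells with both markers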;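 note: compound exposure lasts four days before antibody staining and flow analysis; 0% = DMSO wells and 100% = 5 µM fulvestrant positive control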); settings: stronger effect = higher value, normalized: vehicle 0, fulvestrant 100

Row | SMILES | percent of DMSO control GFP [1] | GFP response vs DMSO [2] | percent response of DMSO control [3] | GFP response vs DMSO [4] | GFP response, % of DMSO [5] | double positive events [6] [%] | vesicle binding response [6] | inhibition [7] | superoxide response (% of plate) [8] | aptamer binding inhibition [9] | response [10] | inhibition [11] | response [12] | binding (% of control) [13] | efflux inhibition (fraction of control) [14] | inhibition [15] | differentiation response [16]
1 | CCOc1ccc2nc(S(N)(=O)=O)sc2c1 | 101% (inactive) | 104% (inactive) | 99.7% (inactive) | 100% (inactive) | 103% (inactive) | 55.1 | 103% (inactive) | 0.25% (inactive) | 102% (inactive) | 5% (inactive) | 3.56% (inactive) | -2.81% (inactive) | -4.65% (inactive) | 101% (inactive) | -0.29 (inactive) | 7% (inactive) | -13.3% (inactive)
2 | COc1ccc2c(c1O)Cc1ccccc1C2=O | 94.8% (inactive) | 139% (inactive) | 110% (inactive) | 84.7% (inactive) | 92.4% (inactive) | 56.5 | 220% (inactive) | -13.9% (inactive) | 117% (inactive) | 0% (inactive) | 0.34% (inactive) | 46.1% (inactive) | -2.94% (inactive) | 104% (inactive) | -0.06 (inactive) | 109% (active) | -0.82% (inactive)
3 | CC(C)(S)[C@@H](N)C(=O)O | 97.8% (inactive) | 109% (inactive) | 87.2% (inactive) | 101% (inactive) | 98.9% (inactive) | 62.5 | 177% (inactive) | 0.94% (inactive) | 85% (inactive) | 6% (inactive) | 1.94% (inactive) | -6.4% (inactive) | 0.19% (inactive) | 98.2% (inactive) | 0.08 (inactive) | 5% (inactive) | 7.2% (inactive)
4 | COc1cc(NC(=O)COc2ccccc2)c(OC)cc1NC(C)=O | 101% (inactive) | 133% (inactive) | 114% (inactive) | 94.6% (inactive) | 101% (inactive) | 59.7 | 216% (inactive) | -14.9% (inactive) | 93% (inactive) | 1% (inactive) | -3.81% (inactive) | -5.93% (inactive) | -0.91% (inactive) | 110% (inactive) | -0.42 (inactive) | 0% (inactive) | 5.73% (inactive)

From PubChem BioAssay
